Compound activity from PubChem BioAssay.
L major viab: Leishmania major promastigote growth inhibition, primary screen; AID 1063, 2008; 9% of 200,000 active; Leishmania major promastigotes, resazurin fluorescence viability; inhibition, % at 10 µM; in the data active = inhibition above about 50%;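 also: promastigotes grown with compound for 44 hours at 28 °C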
WT yeast gro inh: growth inhibition of WT strain, primary screen, mitochondrial fusion inhibitor project, WT and mutant strains, chemical genetic; inhibition, % at 10 µM; mitochondrial fusion phenotypic screen; 2.1% of 190,000 active; in the data active = inhibition above about 58%; tested in S. cerevisiae
CHOP inhibitor: inhibitors of CHOP promoter induction, primary screen, cell-based, unfolded protein response, luciferase reporter. CHO-K1 CHOP-promoter luciferase, tunicamycin-induced, 15-18 h. 3.8% of 220,000 active. AID 2732, 2010. inhibition, % at 10 µM;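 active = compounds that reduced the stress-induced luciferase reporter signal by more than about 70% of percent inhibition, limit read from the data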;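 also: 0% = tunicamycin plus vehicle and 100% = wells without tunicamycin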
Arbovirus inh: antivirals against arbovirus infection, primary screen, cell-based, full library, 10K replicate subset; arbovirus infection cell-based antiviral screen; AID 1251, 2008; inhibition, % at 10 µM; 0.37% of 200,000 active; in the data active = inhibition above about 30%
Numbers without * were called inactive; / = no result shown. Most compounds without a hit are left out; they make up all but 12% or so of the library.

SMILES	L major viab	WT yeast gro inh	CHOP inhibitor	Arbovirus inh
Cn1cc(CN2CCCC(C(=O)c3cc(F)ccc3F)C2)c2ccccc21 (centres undefined)	88*	17	47	-10
OC(COc1cccc2ccccc12)CN1CCN(c2ccc(Cl)cc2)CC1 (centres undefined)	/	/	38	/
CCN(CC)Cc1c(O)ccc2c(-c3ccccc3)cc(=O)oc12	-3	9	-3	7
CC(C)(C)CC(=O)NCCc1csc(-c2ccccc2)n1	/	/	3	/
CS(=O)(=O)N(Cc1ccccc1)c1ccc(C(=O)N2CCN(c3cccc(Cl)c3)CC2)cc1	73*	20	14	-15
CCOc1ccc2nc(-c3cc(NC(C)=O)ccc3O)sc2c1	-6	6	59	7
CCOC(=O)c1c2ccc(OCC(=O)N/N=C/c3ccccc3C(F)(F)F)cc2n2ccccc12	4	2	96*	-4
COc1cccc2sc(Nc3nc(-c4ccccn4)cs3)nc12	100*	63*	/	-30
O=C(Nc1cccc(S(=O)(=O)NC2=NCCCCC2)c1)c1cccnc1Cl	/	/	6	/
CCC(=O)OCCNc1cc(Sc2nccn2C)c2nonc2c1[N+](=O)[O-]	85*	22	109*	-48
COC(=O)Cc1c(C)c2ccc(OCC(C)=O)c(C)c2oc1=O	1	-9	-22	0
CCn1c(N2CCN(S(=O)(=O)c3ccccc3C(F)(F)F)CC2)nc2ccccc21	74*	23	48	-6
O=C(CSCc1ccc(Br)cc1)Nc1ccc(S(=O)(=O)N2CCOCC2)cc1	100*	6	24	-4
O=C(NCc1ccccn1)C1CCN(C(=O)c2cc3sccc3n2Cc2ccc(F)cc2)CC1	9	7	6	2
O=C(CCN1C(=O)C2C3C=CC(C4CC34)C2C1=O)Oc1cccc2cccnc12 (centres undefined)	-4	-4	48	14
O=C(NC(=S)Nc1ccccc1)c1csnn1	-2	10	-24	-4
Cc1ccccc1-c1nn(-c2ccc(F)cc2F)cc1CNCCN(C)C	74*	7	8	-10
CCCCn1c(SCC(=O)Nc2nnc(C(C)C)s2)nc2c1c(=O)n(C)c(=O)n2C	-9	18	49	5
CCOc1cc(/C=N\Nc2nc(Nc3ccccc3)nc(N3CCOCC3)n2)ccc1OC(=O)c1ccco1	88*	-7	-1	20
CCOC(=O)c1ccc(S(=O)(=O)N2CCN(C(C)=O)CC2)cc1	-3	-2	25	2
Cc1cc(-n2cnnn2)ccc1C(C)C	-4	14	21	2
CCOc1ccccc1C(=O)Nc1nncs1	-7	-20	19	-6
Cc1ccc(C)c(OCCCN2CCCC2)c1	98*	0	11	-2
O=c1[nH]c(CSc2nnc(Nc3ccccc3)s2)nc2ccccc12	/	/	16	/
O=C(CCNc1ccc(Cc2ccncc2)cc1)c1ccc([N+](=O)[O-])cc1	101*	18	34	-2
SMILES	L major viab	WT yeast gro inh	CHOP inhibitor	Arbovirus inh
O=C(c1cccc(S(=O)(=O)N2CCOCC2)c1)N1CCN(Cc2ccc3c(c2)OCO3)CC1	2	-12	7	3
COc1ccc(/C=C/C(=O)NC2CCCCCC2)cc1S(=O)(=O)N1CCOCC1	98*	-11	6	2
COC(=O)CC1C(=O)NCCN1C(=O)OC(C)(C)C (centres undefined)	2	-3	16	6
CC(C)NS(=O)(=O)c1ccc(CCC(=O)N2CCC(C(N)=O)CC2)cc1	-5	-12	7	1
CC(=O)/C=C(\C)Nc1ccccc1O	/	/	9	/
CCN(CC)S(=O)(=O)c1ccc(OC)c(NC(=S)Nc2cc(C)ccc2C)c1	42	6	29	-6
CCOc1cc(/C=C/C(=O)c2ccc(C)cc2)ccc1OCC(=O)N(C)C	100*	-25	-7	-35
CN(C)c1ccc(CNC23CC4CC(CC(C4)C2)C3)cc1	87*	/	/	/
CCC1CCCCN1S(=O)(=O)c1ccc(S(=O)(=O)N(Cc2cccs2)C2CC2)cc1 (centres undefined)	100*	-63	-5	0
Cc1cc(C)n(-c2c(C)[nH]c3ccccc23)n1	-1	4	-1	1
COc1ccc(CCNC(=O)C(C(=O)c2ccccc2)n2cc(Cl)ccc2=O)cc1OC (centres undefined)	55*	-29	10	2
Cc1cc(C)n(-c2nc(NCC3CCCO3)c3c4c(sc3n2)COC(C)(C)C4)n1 (centres undefined)	38	54	95*	-22
COc1cc2c(cc1OC)CN(C(=O)c1cccc(S(=O)(=O)N(C)C)c1)CC2	/	/	1	/
N#C/C(=C\c1ccc(OCc2ccc(C(=O)O)cc2)cc1)C(=O)N1CCOCC1	-4	3	82*	1
CCCN(CC1CC1)S(=O)(=O)c1ccc(-n2cnnn2)c(OC)c1	-3	10	36	1
O=C(Nc1ncc(S(=O)(=O)c2ccc([N+](=O)[O-])cc2)s1)c1ccc2ccccc2c1	99*	-2	64	-5
COc1cccc(C2CC(c3cccc(Br)c3)n3ncnc3N2)c1 (centres undefined)	-4	9	18	-14
Cc1noc(C)c1S(=O)(=O)N1CCC(C(=O)NC2CCCc3ccccc32)CC1 (centres undefined)	60*	2	-22	-2
COc1cc2c(cc1OC)C(c1ccc(-c3ccc(Cl)cc3Cl)o1)=NCC2	27	49	64	7
O=C(NCCO)c1ccc2nc(-c3ccco3)c(-c3ccco3)nc2c1	-3	-11	-17	5
Cc1cc2c3c(c1)C(C)CC(C)(C)N3C(=O)C2=O (centres undefined)	20	7	-19	-11
CCC(C)[C@H](NC(=O)N1CCC(C)CC1)C(=O)OC (some centres undefined)	/	/	11	/
Cc1cc(C)c(NC(=O)c2ccc(CNS(=O)(=O)c3cc(C(F)(F)F)ccc3Cl)cc2)c(C)c1	-1	7	50	-7
Cc1ccc(/C=C/C(=O)N2CCCC(C(N)=O)C2)o1 (centres undefined)	/	/	0	/
CCOC(=O)c1ccc(NC(=O)Cc2coc3cc4c(cc23)CCC4)cc1	92*	10	77*	-15
SMILES	L major viab	WT yeast gro inh	CHOP inhibitor	Arbovirus inh
CC(C)CCN1CCN(Cc2cnc(N3CCCC3)s2)CC1CCO (centres undefined)	-1	-1	-7	2
Cc1onc(-c2ccccc2Cl)c1C(=O)Nc1nnc(-c2ccc(Cl)cc2Cl)s1	-11	63*	78*	-14
c1ccc(COc2cccc(CNCc3ccccn3)c2)cc1	96*	4	-2	5
COC(=O)c1ccc(CN2CCC(CO)(Cc3ccccc3Cl)CC2)cc1	98*	1	20	-6
S=C(NCc1ccc2[nH]c3c(c2c1)CCCC3)Nc1ccccc1Cl	1	41	24	-9
COc1ccc(OC)c(-n2c(SCC(=O)Nc3cc(C)on3)nnc2-c2c[nH]c3ccccc23)c1	100*	1	15	6
COc1cccc(C2CC(c3ccccc3Cl)Nc3ncnn32)c1 (centres undefined)	-3	/	/	/
S=C(Nc1ccc(Cl)cc1Cl)NC1CCN(Cc2ccccc2)CC1	92*	32	-7	13
O=c1[nH]c(CN2CCN(S(=O)(=O)c3ccccc3C(F)(F)F)CC2)nc2sc3c(c12)CCCC3	44	31	48	10
